TGFb SMAD3 inh: inhibitors of TGF-b signaling; HepG2 CAGA-GFP TGF-b/SMAD3 reporter, GFP fluorescence, 18 h; TGF-beta stimulated, 500 pg/mL final; Potency, µM (titrated, usually from 46.1 µM), for inactives: top-dose activity, negative = inhibition, most hits filed as inhibitors; hit rate 1.2% among 410,000; AID 588855; also: potency is read from the fitted curve at half-maximal effect; % is scaled to controls: 0 for no effect and ±100 for the full control effect; nearly all actives have a fitted effect of over 65% in size
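GFP signal (ex488/em500-530) from TGF-beta-stimulated HEPG2 CAGA-GFP cells, 500 pg/mL final, 18 h at 37 degrees C in DMEM plus 1% FBS, normalized to unstimulated and DMSO-stimulated controls.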
HepG2 viability: kills HepG2 cells in TGF-b inhibitor counter-screen. hit rate 0.76% among 410,000. HepG2 CAGA-GFP viability, ATP luminescence, 18 h. Potency, µM (top dose mostly 46.1 µM), without a hit: top-dose activity change, negative = cytotoxicity, hits mostly cytotoxic. AID 588856; also: potency is read from the fitted curve at half-maximal effect
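HepG2 CAGA-GFP cells (1000/well, DMEM with 1% FBS) received compound, then TGF-beta at 500 pg/mL final, and were incubated 18 hours at 37 degrees C. Viability was read by CellTiter-Glo luminescence. Media-only wells were set as complete cell-killing and DMSO as no toxicity.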
TDP1 inh: TDP1 (human) enzyme inhibition; Q9NUW8; recombinant TDP1, AlphaScreen DNA substrate cleavage; Potency, µM (doses to about 130 µM), inactives show top-dose activity change, negative = inhibition, usual class: inhibitors; hit rate 0.28% among 350,000; AID 485290; also: potency is read from the fitted curve at half-maximal effect; % is scaled to controls: 0 for no effect and ±100 for the full control effect; nearly all actives have a fitted effect of over 40% in size
Target sequence (Q9NUW8 whole entry, looked up): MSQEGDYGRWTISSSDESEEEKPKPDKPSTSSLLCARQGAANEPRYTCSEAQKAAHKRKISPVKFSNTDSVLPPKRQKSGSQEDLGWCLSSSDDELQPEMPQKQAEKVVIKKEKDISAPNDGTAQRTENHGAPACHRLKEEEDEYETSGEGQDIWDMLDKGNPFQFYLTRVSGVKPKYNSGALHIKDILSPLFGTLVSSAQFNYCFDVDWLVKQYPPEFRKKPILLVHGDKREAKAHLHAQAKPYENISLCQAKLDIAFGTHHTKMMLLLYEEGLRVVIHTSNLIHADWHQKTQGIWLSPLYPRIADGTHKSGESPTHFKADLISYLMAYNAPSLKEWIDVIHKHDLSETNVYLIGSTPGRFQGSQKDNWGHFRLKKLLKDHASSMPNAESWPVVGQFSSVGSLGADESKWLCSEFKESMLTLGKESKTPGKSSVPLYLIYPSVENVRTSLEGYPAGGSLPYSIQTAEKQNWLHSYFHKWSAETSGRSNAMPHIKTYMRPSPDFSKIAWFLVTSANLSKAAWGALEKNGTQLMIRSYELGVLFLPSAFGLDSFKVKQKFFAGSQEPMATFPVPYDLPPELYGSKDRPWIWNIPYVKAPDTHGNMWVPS
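Tdp1 1 nM final; 15 min RT w/ cpd; substrate 15 nM, 5 min; beads 10 ug/ml, 10 min; AlphaScreen read. Neg ctrl: no enzyme.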
TDP1 cell noCPT: qHTS for Inhibitors of human tyrosyl-DNA phosphodiesterase 1 (TDP1): qHTS in cells in absence of CPT | AID 686978, 2013 | Potency, µM (titrated, usually from 46.2 µM), without a hit: top-dose activity change, negative = growth inhibition, most hits filed as inhibitors | hit rate 15% among 420,000 | DT40 Tdp1-/- hTDP1 cells, no CPT, ATP luminescence, 48 h; also: potency is read from the fitted curve at half-maximal effect; % is scaled to controls: 0 for no effect and ±100 for the full control effect; nearly all actives have a fitted effect of over 55% in size
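Camptothecin absent (DMSO only). Human TDP1-complemented DT40 knockout cells, 400 cells/well, 37 °C for minimum 48 hr; ATP measured via CellTiter-Glo, 30 min dark incubation, luminescence.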
TDP1 cell CPT: DT40-hTDP1 cell growth loss with CPT | chicken DT40 Tdp1-/-;hTDP1 cells + 20 nM CPT, ATP luminescence, 48 h | Potency, µM (top dose mostly 46.2 µM), for the others: at the top dose activity change, negative = growth inhibition, most hits filed as inhibitors | hit rate 12% among 420,000 | AID 686979; also: potency is read from the fitted curve at half-maximal effect; % is scaled to controls: 0 for no effect and ±100 for the full control effect; nearly all actives have a fitted effect of over 55% in size
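Chicken DT40 Tdp1-/- cells complemented with human TDP1, 400 cells/well, exposed to compounds plus 20 nM camptothecin for at least 48 h at 37 C; viability read as ATP content by CellTiter-Glo luminescence.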
IL1B secr inh: blocks inflammasome-driven IL-1 beta release; THP-1 LPS/ATP IL-1B secretion, AlphaLISA, 16 h; hits give low values; activity change, % at 57.5 µM; hit rate 4.7% among 360,000; AID 743279; in the data active = activity change below about -50%; inconclusive = mostly about -30% to -49%; also: % is scaled to controls: 0 for no effect and ±100 for the full control effect
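THP-1 cells pretreated 1 hr with compounds (up to 57.5 uM final), then stimulated with LPS (250 ng/mL final) plus ATP (1.25 mM final); secreted IL-1B measured by AlphaLISA after 16 hr, decreased signal indicating inhibition.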
* = called active by the depositor; i = inactive; u = inconclusive; x = no result given; [ ] = another dose, or the depositor's remark. The list is not random: actives were taken first. Their share in the collection is about 18%. Unless noted, calls follow the shape of the dose curve; as a rule, active = well fitted curve in the direction sought with a large enough effect; inconclusive = small, poorly fitted or top-dose-only effect, or another doubt; inactive = no such curve, though single readings can be large; an effect the other way counts as inactive or inconclusive.

SMILES | TGFb SMAD3 inh | HepG2 viability | TDP1 inh | TDP1 cell noCPT | TDP1 cell CPT | IL1B secr inh
Cc1nc2ccccc2c(=O)n1/N=C/c1cn[nH]c1-c1ccccc1 | 13% | -35% | 1% | 15µM* | u | -14
CCOC(=O)c1cnc2sc3c(n2c1=O)CCCC3 | 4% | -1% | 8% | 15µM* | 26µM* | 0
Cc1ccc(S(=O)(=O)N(CC(=O)NCc2ccco2)Cc2ccc(F)cc2)cc1 | -6% | -12% | 6% | -19% | -15% | -10
CNC[C@@H](CC1CCCCC1)NC[C@H](CC(C)C)NCCc1cccc(C(F)(F)F)c1 | u | 10µM* | x | 5.2µM* | 5.2µM* | -111*
O=[N+]([O-])/C(C(Cl)=C(Cl)Cl)=C(\Sc1ccccc1)N1CCCCC1 | -24% | -19% | 6% | 23µM* | 18µM* | -16
O=C(C[C@H]1C[C@H](C(=O)N2CCCCC2)[C@@]2(CCc3ccccc3)c3[nH]c4ccc(Cl)cc4c3CCN2C1=O)NCc1cccc(C(F)(F)F)c1 | 2% | 0% | 1%[56.1 µM] | 12µM* | 13µM* | u
C=C(CC)C(=O)c1ccc(OCC(=O)O)c(Cl)c1Cl | u | -77% | 3% | 18µM* | 17µM* | -94*
Cc1cc(C(=O)O)ccc1-n1c(C)cc(/C=C(/C#N)C(=O)Nc2ccccc2)c1C | 18% | 7% | x | -34% | -27% | -66*
COc1cc(OC)c(OC)cc1/C=C/c1cc(C(=O)O)c2ccccc2n1 | 7% | 21% | 1% | -1% | 9% | 6
Cc1ccc(Cn2cc(CCC(=O)NCC(C)c3ccccc3)c3ccccc32)cc1 (stereo unspecified) | u | -15% | 0% | 16µM* | u | x
O=C(c1ccco1)N1CCN(Cc2cccc(F)c2)CC1 | 2% | 10% | -2% | -13% | -12% | u
Nc1ncnc2c1ncn2C1OC(C(=O)NC2CC2)C(O)C1O (stereo unspecified) | 40% | 13% | x | 0% | 12% | -1
Nc1ncnc(Sc2ncccn2)c1[N+](=O)[O-] | 10µM* | 11µM* | -5% | 1.3µM* | 1.2µM* | -27
COc1ccccc1-n1ccnc1SCC(=O)NC1CCCC1 | -3% | 3% | -12% | -1% | 8% | -9
CCOC(=O)[C@]12CCC=C1N(Cc1ccco1)C(=O)[C@H](CC(=O)NCC13CC4CC(CC(C4)C1)C3)C2 | x | x | x | u | u | -12
COc1ccc2c(c1)c(CC(=O)Nc1ccc(C)cc1)c(C)n2C(=O)c1ccc(Cl)cc1 | 4% | -8% | -6% | 21µM* | u | 22
COc1cc(OC)c(C(=O)Oc2ccc3c(c2)OCO3)cc1OC | -3% | -7% | 5% | -9% | -21% | 45
CCc1ccc(NC(=O)CSc2nccn2C2CCCC2)cc1 | 9% | -20% | 9% | u | 18µM* | x
COc1ccc(C(c2nnnn2C2CCCCC2)N2CCN(C/C=C/c3ccccc3)CC2)cc1 (stereo unspecified) | u | 7% | x | u | 16µM* | -9
CCc1nn(Cc2cccc(F)c2)c(=O)c2cc3cc(C)ccc3n12 | u | 2% | -3% | u | u | x
CCc1nn(CC(=O)N2CCCCC2)c(=O)c2cc3occc3n12 | -15% | 1% | -5% | -2% | -13% | x
Cc1ccc(S(=O)(=O)N(C)C)cc1NC(=O)COC(=O)c1c(-c2ccccc2)noc1C | 10% | 0% | x | u | -23% | -8
CC(=O)N1CCSc2ccc(S(=O)(=O)NCCc3cccc(C)c3)cc21 | -8% | -21% | 2% | 10µM* | 21µM* | -80*
COc1cc(NC(=O)CSCc2cnn(-c3ccccc3)c2-n2cccc2)cc(OC)c1 | u | -2% | 15%[56.1 µM] | 15µM* | u | -9
CC(Nc1c[nH]c(=O)[nH]c1=O)c1ccccc1 (stereo unspecified) | -5% | 4% | x | -27% | -13% | 19
SMILES | TGFb SMAD3 inh | HepG2 viability | TDP1 inh | TDP1 cell noCPT | TDP1 cell CPT | IL1B secr inh
COc1cc(C(=O)NCC(=O)N2CCN(S(=O)(=O)c3cc(C)ccc3C)CC2)cc(OC)c1OC | u | -15% | 2% | 3.7µM* | 5.8µM* | 91
Cc1cc(C(=O)N/N=C/c2ccc([N+](=O)[O-])o2)c(C)o1 | 18µM* | 11µM* | -14% | 18µM* | 21µM* | 13
COc1ccc(NC(=O)C2CCCN(S(=O)(=O)c3ccc4c(c3)CCCN4C(C)=O)C2)cc1Cl (stereo unspecified) | u | -16% | 2% | u | 21µM* | 27
COc1ccc(Oc2ncc3nc(CCc4ccccc4)c(=O)n(CCC#N)c3n2)cc1 | x | x | x | 23µM* | u | x
C[C@]12CCC(O)CC1CCC1C2CC[C@]2(C)C(c3cc(C(F)(F)F)n[nH]3)CCC12 (stereo partly specified) | 8% | -30% | x | 13µM* | u | 20
C=C(C(=O)O)[C@@H]1CC[C@@]2(C)CCC[C@](C)(O)[C@@H]2C1 | x | x | 1% | -6%[9.04 µM] | -5%[9.04 µM] | x
Cc1ccc(CNc2nc(CN3CCSCC3)nc3ccccc23)o1 | x | x | x | u | 1%[9.04 µM] | x
N#C/C(=C\c1ccc2c(c1)OCCO2)C(=O)Nc1ccc(C(=O)O)cc1 | 5% | 1% | x | 10% | -1% | -14
CC1CC(C)CN(S(=O)(=O)c2ccc(C(=O)N3CCOCC3)cc2)C1 (stereo unspecified) | -1% | -30% | 2% | -26% | 1% | -2
CC1Cc2ccccc2N1S(=O)(=O)c1nnc(NC(=O)c2ccccc2)s1 (stereo unspecified) | 14µM* | -29% | -1% | u | u | x
Cc1nn(C(C)C(=O)O)c(=O)c2c1sc1ccccc12 (stereo unspecified) | -14% | 14% | 3% | 0% | 5% | 12
CCOC(=O)CN(C(=O)CSc1nnc2c(n1)[nH]c1ccc(F)cc12)c1ccccc1 | 1% | -28% | 6% | u | 21µM* | u
Cc1cc(NC(=O)CSc2nnc(-c3ccccc3)o2)no1 | -12% | -15% | 2% | 23µM* | u | -11
Cc1ccccc1Cn1c(CN2CCN(c3ccc(F)cc3)CC2)nc2c1c(=O)n(C)c(=O)n2C | x | x | 0% | x | x | x
Cc1ccc(C2SCCN2C(=O)c2ccc([N+](=O)[O-])cc2)cc1 (stereo unspecified) | -11% | -1% | 3% | u | -21% | -13
CCOC(=O)c1ccc[n+](CC(=O)c2ccc(NC(=O)c3ccccc3)cc2)c1 | 5% | 10% | x | 18% | -13% | 3
